We go through 20 compounds from PubChem BioAssay (NCATS).

Values without a mark were called inactive. Inconclusive results are not listed. Active and inactive are the calls of the source. The call rests on the fitted dose curve; in most records, active means well fitted curve in the direction sought with a large enough effect; inconclusive means small, poorly fitted or top-dose-only effect, or another doubt; inactive means no such curve, though single readings can be large; an effect the other way counts as inactive or inconclusive. Where a SMILES comes first, the peptide text is derived from it. The star is where a group is joined. PhAc = O=C(Cc1ccccc1)*

For assay [1], the target named is Glutathione peroxidase 1 (Homo sapiens) (UniProt P07203). Description: Primary qHTS Assay for Inhibitors of Recombinant Selenoprotein Glutathione Peroxidase 1 (GPX1) (AID 1845191). Further: nearly all actives have a fitted effect of over 65% in size. The method in brief:
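GR-coupled assay: compounds preincubated 30 min at room temperature with GPX1, then reaction started with CHP; final 10 nM GPX1, 1 mM GSH, 0.5 mM CHP, 0.5 mM NADPH, 100 nM GR, 0.01% BSA, pH 7.5 Tris buffer. NADPH fluorescence (340/450 nm) read at 0 and 15 min.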
A general note: In qHTS, concentration-response curves come from the screen itself.

In assay [2] the target is Phospholipid hydroperoxide glutathione peroxidase GPX4 (Homo sapiens) (UniProt P36969). In words: Primary qHTS Assay for Inhibitors of Recombinant Selenoprotein Glutathione Peroxidase 4 (GPX4) (AID 1845192). Further: nearly all actives have a fitted effect of over 65% in size. The method in brief:
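GR-coupled assay: recombinant GPX4 preincubated 30 min with compound at room temperature; final 200 nM GPX4, 1 mM GSH, 0.5 mM cumene hydroperoxide, 0.5 mM NADPH, 100 nM GR, 0.01% BSA, pH 7.5 Tris. NADPH fluorescence (340/450 nm) read at 0 and 15 min.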

The target of assay [3] is Luciferin 4-monooxygenase (Photinus pyralis) (UniProt P08659). Description: Primary firefly luciferase (FLuc) qHTS assay for identification of artifact compounds. (AID 1845220). Further: nearly all actives have a fitted effect of over 60% in size. The essentials:
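D-luciferin and ATP (10 uM each, final) in Tris acetate buffer pH 7.6 were incubated with compounds for 15 min at room temperature. The reaction was started with 10 nM Photinus pyralis luciferase and luminescence read after 5 min. Percent inhibition was fitted to a 4-parameter Hill equation.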

The nature of assay [4]: Primary fluorescence-based thiol-reactive (MSTI) qHTS assay for identification of artifact compounds. (AID 1845221). Further: nearly all actives have a fitted effect of over 65% in size. Further: potency means the concentration at half of the fitted maximal effect. The essentials: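 Compounds were incubated 1 h at room temperature in the dark with the MSTI probe (4 uM) in PBS pH 7.4, 2% DMSO. Signals were normalized between Acetyl-MSTI and MSTI.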
Assay [5] concerns Nanoluciferase (engineered Oplophorus gracilirostris luciferase). Description: Primary Nanoluciferase (NLuc) qHTS assay for identification of artifact compounds. (AID 1845222). Further: series mostly up to about 54 µM. The method in brief:
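Diluted conditioned medium from NLuc-expressing S16 cells treated with compounds for 15 min at room temperature, then Nano-Glo substrate added; luminescence read after 5 min. Percent inhibition versus no-enzyme and DMSO controls fitted to 4-parameter Hill equation.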

The nature of assay [6]: Primary redox qHTS assay for identification of artifact compounds. (AID 1845223). The essentials:
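Amplex Red (25 uM) and HRP (250 mU/mL) in HBSS, with compounds for 15 min, then 250 uM DTT for 30 min, room temperature, dark. Fluorescence 525/598 nm read; normalized to DMSO and 10 uM DA3003; Hill fit.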

Glutathione peroxidase 1 (Homo sapiens), sequence (P07203 whole entry, looked up): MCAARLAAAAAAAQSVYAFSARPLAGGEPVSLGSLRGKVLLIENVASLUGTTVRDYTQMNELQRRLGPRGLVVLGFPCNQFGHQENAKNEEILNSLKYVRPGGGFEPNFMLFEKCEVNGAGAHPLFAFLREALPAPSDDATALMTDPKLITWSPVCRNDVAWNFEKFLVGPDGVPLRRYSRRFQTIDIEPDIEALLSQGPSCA
Phospholipid hydroperoxide glutathione peroxidase GPX4 (Homo sapiens), sequence (P36969 whole entry, looked up): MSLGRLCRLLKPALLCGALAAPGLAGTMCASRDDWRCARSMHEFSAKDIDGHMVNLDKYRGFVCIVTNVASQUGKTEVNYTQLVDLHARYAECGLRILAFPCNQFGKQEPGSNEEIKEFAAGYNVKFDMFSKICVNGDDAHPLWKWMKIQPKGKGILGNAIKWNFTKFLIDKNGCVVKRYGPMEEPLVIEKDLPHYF

As for `CCOC(=O)CNC(=O)[C@@H]1CCCN1C(=O)Cc1ccccc1` (PhAc-Pro-Gly-OEt), the Potency result in assay [1], in assay [2], in assay [3], in assay [4], in assay [5] and in assay [6] was “inactive” each time.
As to `C/C(=C\CC[C@H](CO)[C@@H]1CC[C@]2(C)C3=C(CC[C@@]12C)[C@@]1(C)CCC(=O)C(C)(C)C1CC3)C(=O)O` (stereo not given in full), the Potency entry in assay [1], in assay [2], in assay [3], in assay [4], in assay [5] and in assay [6] was “inactive” in each case.
With `CC1(C(=O)O)CCCC2(C)C3CC4C5CC3(CCC12)CC45C` (stereo not given), the Potency entry in assay [1], in assay [2], in assay [3], in assay [4], in assay [5] and in assay [6] was “inactive” each time.
Regarding `CC1C2=CC(=O)OC2(O)CC2C1C(O)CC1C(C)(CO)CCCC21C` (stereo not given), the Potency entry in assay [1], in assay [2], in assay [3], in assay [4], in assay [5] and in assay [6] was “inactive” throughout.
For `COc1cc(O)cc2c1C(=O)OC(C)CCCCCCC2` (stereo not given), the Potency entry in assay [1], in assay [2], in assay [3], in assay [5] and in assay [6] was “inactive” each time. In addition, the Potency in assay [4] is 11.9 µM (active).
`OC[C@H]1O[C@@H](Oc2cc(O)cc(-c3cc4ccc(O[C@@H]5O[C@H](CO)[C@@H](O)[C@H](O)[C@H]5O)cc4o3)c2)[C@H](O)[C@@H](O)[C@@H]1O`: the Potency result in assay [1], in assay [2], in assay [3], in assay [5] and in assay [6] was “inactive” in each case. The Potency in assay [4] is 10.3 µM (active).
Turning to `C=C1C(OC(C)=O)CCC2(C)CCC(C(C)(C)O)CC12` (stereo not given), the Potency entry in assay [1], in assay [2], in assay [3], in assay [4], in assay [5] and in assay [6] was “inactive” throughout.
Regarding `C=Cc1ccc(O[C@@H]2O[C@H](CO[C@@H]3O[C@@H](C)[C@H](O)[C@@H](O)[C@H]3O)[C@@H](O)[C@H](O)[C@H]2O)cc1`, the Potency result in assay [1], in assay [2], in assay [3], in assay [5] and in assay [6] was “inactive” throughout. Further, the Potency in assay [4] is 11.6 µM (active).
Regarding `CC1(C)CCCC2(C)c3c4c(c(=O)oc(=O)c3=CCC12)=CCC1C(C)(C)CCCC41C` (stereo not given), the Potency entry in assay [1], in assay [2], in assay [3], in assay [4], in assay [5] and in assay [6] was “inactive” each time.
Turning to `CC1C(O)C(O)C2C(C(=O)OCCc3ccc(O)cc3)=COC(O[C@@H]3O[C@H](CO)[C@@H](O)[C@H](O)[C@H]3O)C12` (stereo not given in full), the Potency result in assay [1], in assay [2], in assay [3], in assay [5] and in assay [6] was “inactive” in each case. In assay [4], the Potency was 1.84 µM (active).
Take `Cc1ccc(COC(=O)N2CC[C@@H](CNc3ncccn3)[C@@H](F)C2)cc1`: the Potency entry in assay [1], in assay [2], in assay [3], in assay [4], in assay [5] and in assay [6] was “inactive” throughout.
Turning to `C=C(C)[C@@H]1CC[C@]2(CO)CC[C@]3(C)[C@H](CC[C@@H]4[C@@]5(C)CC[C@H](O)C(C)(C)[C@@H]5CC[C@]43C)[C@@H]12`, the Potency entry in assay [1], in assay [2], in assay [3], in assay [4], in assay [5] and in assay [6] was “inactive” in each case.
`Cc1ccccc1NC(=O)Nc1ccc(CN2C(=O)N([C@@H](CC(C)C)C(=O)N[C@@H](CC(=O)O)c3ccccc3)C(=O)C2(C)C)cc1`: the Potency entry in assay [1], in assay [2], in assay [3], in assay [4], in assay [5] and in assay [6] was “inactive” in each case.
`COC(=O)c1c(CC=C(C)C)c(OC2OC(CO)C(O)C(O)C2O)c2ccccc2c1OC1OC(CO)C(O)C(O)C1O` (stereo not given): the Potency entry in assay [1], in assay [2], in assay [3], in assay [4], in assay [5] and in assay [6] was “inactive” in each case.
As to `CC(=O)OCC1=C[C@@H]2OC(=O)C3=CO[C@@H](O[C@@H]4O[C@H](CO)[C@@H](O)[C@H](O)[C@H]4O)[C@H]1[C@@H]32`, the Potency entry in assay [1], in assay [2], in assay [3], in assay [4], in assay [5] and in assay [6] was “inactive” throughout.
For the compound `Cc1onc(-c2ccccc2Cl)c1C(=O)N(C)c1ccc(Cl)cc1`, the Potency result in assay [1], in assay [2], in assay [3], in assay [4], in assay [5] and in assay [6] was “inactive” in each case.
For `CC1=C2C(=O)C=C(CO[C@@H]3O[C@H](CO)[C@@H](O)[C@H](O)[C@H]3O)[C@@H]2[C@H]2OC(=O)[C@H](C)[C@@H]2[C@@H](O)C1`, the Potency result in assay [1], in assay [2], in assay [3], in assay [4], in assay [5] and in assay [6] was “inactive” in each case.
Take `O=C(O)CC1(O)C(=O)Nc2ccccc21` (stereo not given): the Potency entry in assay [1], in assay [2], in assay [3], in assay [5] and in assay [6] was “inactive” each time. Moreover, the Potency in assay [4] was 25.1 µM (active).
On to `O=C(/C=C/c1ccc(O)c(O)c1)O[C@@H]1[C@@H](O)[C@H](OC2CCCCC2O)O[C@H](CO)[C@H]1O` (stereo not given in full), for which the Potency entry in assay [1], in assay [2], in assay [3], in assay [5] and in assay [6] was “inactive” in each case. The Potency in assay [4] was 2.92 µM (active).
Turning to `CC(NC(=O)c1ccccc1N)C(=O)O` (stereo not given), the Potency entry in assay [1], in assay [2], in assay [3], in assay [4], in assay [5] and in assay [6] was “inactive” in each case.
